From PubChem BioAssay (NCI)
The panel holds about 79,000 compounds, 15% with a hit somewhere; the sample as a whole holds those more often. A number with no mark means an inactive call. Active and inactive are the calls of the source. Cut-off read from the data, not from the text of the source: active = growth inhibition above about 70%; inactive = the rest.

Tests used:
[1] = NCI Yeast Anticancer Drug Screen. Data for the rad50 strain (AID 155);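 note: 0% = growth of vehicle-only cultures of the same strain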; settings: S. cerevisiae rad50 strain growth inhibition, hits give high values
Outline: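 Compounds were tested on a yeast strain with an engineered DNA damage repair alteration; the reported value is growth inhibition normalised to vehicle treatment.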

[2] = NCI Yeast Anticancer Drug Screen. Data for the mec2-1 strain (AID 157); settings: S. cerevisiae mec2-1 strain, hits give high values
Outline: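 Cells of the genetically defined mec2-1 yeast strain are incubated with test compound. Inhibition of growth is calculated against vehicle-treated controls.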

[3] = NCI Yeast Anticancer Drug Screen. Data for the sgs1 mgt1 strain (AID 161);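 note: 0% = growth of cultures given vehicle only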; settings: S. cerevisiae sgs1 mgt1 strain, hits give high values
Outline: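 Test agents were incubated with a DNA-repair-mutant yeast strain. Growth was then read and compared against vehicle-treated controls.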

[4] = NCI Yeast Anticancer Drug Screen. Data for the cln2 rad14 strain (AID 165);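 note: 0% = growth equal to vehicle treated cultures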; settings: S. cerevisiae cln2 rad14 strain, hits give high values
Outline: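 The screen exposed genetically defined yeast (cln2 rad14) to test compounds and scored growth inhibition relative to vehicle-treated controls.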

[5] = NCI Yeast Anticancer Drug Screen. Data for the bub3 strain (AID 167); settings: S. cerevisiae bub3 mutant strain, hits give high values
Outline: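 Growth of a checkpoint-deficient yeast mutant is measured after compound exposure. Values represent inhibition relative to vehicle.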

[6] = NCI Yeast Anticancer Drug Screen. Data for the mlh1 rad18 strain (AID 175); settings: S. cerevisiae mlh1 rad18 strain growth inhibition, hits give high values
Outline: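 Compound-treated yeast growth, normalised to vehicle controls. Strain bears defined DNA repair mutations.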

[7] = at 5.0 µM (retest, dose inferred, filed as 0.5)
[8] = at 50.0 µM (retest, dose inferred, filed as 5.0)

| SMILES | growth inhibition [1, 7] [%] | growth inhibition [1, 8] | growth inhibition ([1]; at 50.0 µM) | growth inhibition [2, 7] [%] | growth inhibition [2, 8] | growth inhibition ([2]; at 50.0 µM) | growth inhibition [3, 7] [%] | growth inhibition [3, 8] | growth inhibition ([3]; at 50.0 µM) | growth inhibition [4, 7] [%] | growth inhibition [4, 8] | growth inhibition ([4]; at 50.0 µM) | growth inhibition [5, 7] [%] | growth inhibition [5, 8] | growth inhibition ([5]; at 50.0 µM) | growth inhibition [6, 7] [%] | growth inhibition [6, 8] | growth inhibition ([6]; at 50.0 µM) |
| --- | --- | --- | --- | --- | --- | --- | --- | --- | --- | --- | --- | --- | --- | --- | --- | --- | --- | --- |
| CCCCCCCCCCCCOc1c(Cl)cc(Cl)c(Cl)c1Cc1c(O)c(Cl)cc(Cl)c1Cl | 1 | 86% (active) | 97.5% (active) | 0 | 92% (active) | 98.5% (active) | 2 | 72% (active) | 98.3% (active) | -2 | 87% (active) | 97.2% (active) | 0 | 89% (active) | 96.4% (active) | 2 | 87% (active) | 97.7% (active) |
| COC12C(COC(N)=O)C3=C(C(=O)C(C)=C(N)C3=O)N1CC1C2N1C(=O)c1ccc(Cl)cc1 (stereo not given) | 12 | 57% | 43.3% | 15 | 75% (active) | 50.1% | 20 | 81% (active) | 65.5% | 3 | 72% (active) | 46.4% | 3 | 50% | 43.4% | 25 | 86% (active) | 71.1% (active) |
| OCC(CCc1c[nH]c2ccccc12)c1c[nH]c2ccccc12 (stereo not given) | 27 | 99% (active) | 99.4% (active) | 5 | 99% (active) | 99.3% (active) | 20 | 100% (active) | 62% | 5 | 99% (active) | 99.5% (active) | 21 | 100% (active) | 99.3% (active) | 11 | 98% (active) | 99.3% (active) |
| Cc1cc[c]([Sn]([Cl])([O][Sn]([Cl])([c]2ccc(C)cc2)[c]2ccc(C)cc2)[c]2ccc(C)cc2)cc1 | 17 | 57% | 84.7% (active) | 15 | 55% | 89.2% (active) | 29 | 63% | 85.8% (active) | 2 | 35% | 83.1% (active) | 16 | 67% | 86.7% (active) | 26 | 54% | 91.3% (active) |
| Oc1ccc2c(c1)OCC1c3ccccc3OC21 (stereo not given) | 24 | 71% (active) | 76.7% (active) | 38 | 78% (active) | 64.3% | 28 | 73% (active) | 66.3% | 23 | 56% | 50.1% | 37 | 89% (active) | 75% (active) | 50 | 88% (active) | 76.7% (active) |
| O=C(O)c1cc2c(cc1CC(Cc1ccc3c(c1)CCCC3)C(=O)O)CCCC2 (stereo not given) | 20 | 95% (active) | 86.3% (active) | 16 | 98% (active) | 73.3% (active) | 19 | 98% (active) | 70.2% (active) | 9 | 96% (active) | 74.4% (active) | 7 | 98% (active) | 76.2% (active) | 8 | 96% (active) | 82.5% (active) |
| O=C(O)c1ccccc1/C=N/O | 1 | -4% | 1.5% | 2 | -2% | -4.2% | 0 | -2% | 3% | -2 | 1% | 93% (active) | 0 | -1% | 4.4% | 0 | -3% | 6.7% |
| CC1=CC(O)(c2ccc(-c3ccccc3Cl)cc2)OC1=O (stereo not given) | -8 | 90% (active) | 90.2% (active) | 0 | 96% (active) | 94.8% (active) | -1 | 88% (active) | 92.1% (active) | -19 | 87% (active) | 90.9% (active) | -11 | 95% (active) | 89.3% (active) | -9 | 94% (active) | 96.3% (active) |
| Nc1ccc(-c2ccc(Cl)cc2)cc1 | 0 | 96% (active) | 96.7% (active) | -2 | 61% | 78.7% (active) | -1 | 78% (active) | 94.5% (active) | -6 | 93% (active) | 92.2% (active) | 4 | 61% | 96.9% (active) | -1 | 95% (active) | 93.3% (active) |
| CCN(CC)CCNc1c(O)cc(C)c2sc3ccccc3c(=O)c12 | 18 | 95% (active) | 98.5% (active) | 10 | 94% (active) | 99% (active) | 7 | 98% (active) | 98.8% (active) | 11 | 84% (active) | 96.8% (active) | 3 | 84% (active) | 97.2% (active) | 2 | 96% (active) | 98.3% (active) |
